The whole screen tested about 63,000 compounds, of which about 1,100 (1.7%) were called active. This is one part of a sample in which actives are shown more often than they occur. Entries with a potency or affinity are not part of this list. A number with no mark means an inactive call. Cut-off read from the data, not from the text of the source: active = cytotoxicity above about 50%; inactive = the rest.

A short description of this experiment: cytotoxicity in HPDE-C7 cells, cell-based, fluorescence, HTS (AID 430).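 Note: cells exposed to compound for 48 hours before viability readout; 0% = vehicle and 100% = reference cytotoxic drug.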 To be noted: HPDE-C7 pancreatic duct cells viability, at 10 µM, hits give high values.
In the case of `N#C/C(C(=O)c1ccccc1)=C1/CCCN1`, the cytotoxicity is 10.8%. Take `COc1cc(S(=O)(=O)Nc2cccnc2)ccc1F`: the cytotoxicity is -3.6%. As to `CCCn1c(=O)c(C(=O)Nc2ccncc2)c(O)c2ccccc21`, the cytotoxicity was 31.4%.

For the compound `C=C(c1ccc(O)cc1)c1ccc(O)cc1`, the cytotoxicity was -12.8%. With `CC(NC(=O)Nc1nccs1)(C(F)(F)F)C(F)(F)F`, the cytotoxicity is -4.1%.

`Cc1nnc(SCc2ccc(F)cc2)s1`: the cytotoxicity was 105% (active). As for `CC1(C)c2ssc(=S)c2-c2ccccc2N1C(=O)c1ccco1`, the cytotoxicity is -13.6%.

For `C=CCn1c(SCC(=O)NC(=O)NCc2ccco2)nc2sc(CC)cc2c1=O`, the cytotoxicity was 57.6% (active). To `COc1ccc(Nc2nc(N)nc(CSc3n[nH]c(-c4ccccc4)n3)n2)cc1` belongs -20.3%; to `COc1ccc(C(=O)c2ccc(OC)c(OC)c2)cc1OC`, -8.6%; to `CCc1nnc(NC(=O)CSc2nc3c(cc2C#N)CCC3)s1`, 30.8%. `CCOc1ccc(N(CC(=O)N2CCc3ccccc32)S(=O)(=O)c2c(C)noc2C)cc1`: the cytotoxicity is -26.9%. Consider `CCSC1=C(C#N)C(c2ccc(C)s2)CC(=O)N1` (configuration not stated), for which the cytotoxicity was -7.1%. Take `COc1ccccc1OCc1nc2c3c(-c4ccccc4)c(-c4ccccc4)oc3ncn2n1`: the cytotoxicity is 7.7%.

On to `Cc1ccc2nc(Nc3nc(=O)c4ccccc4n3C)nc(C)c2c1`, for which the cytotoxicity was 13.7%.

In the case of `Cc1nc(NC(=O)C2CC2)sc1C(=O)N1CCCCC1`, the cytotoxicity was 11.8%. The result for `Cc1c(C#N)c(SCC(N)=O)nc2c1CCCC2` reads -21%. With `CC(=O)c1sc(Nc2nc3ccc(F)cc3s2)nc1C`, the cytotoxicity was 58.8% (active). To `CCNc1c2c3c(cccc3n(C)c1=O)C(=O)c1ccccc1-2` belongs 53.8% (active); to `Cc1cc(C)nc(NS(=O)(=O)c2ccc(NC(=O)CCCN3C(=O)c4ccccc4C3=O)cc2)n1`, 1.9%; to `COc1ccc(C2c3c(-c4cc(Cl)c(C)cc4O)n[nH]c3C(=O)N2Cc2cccnc2)cc1OC` (configuration not stated), 26.6%. For `CC(C)(C)c1cc(CN2CCN(CCO)CC2)cc(C(C)(C)C)c1O`, the cytotoxicity is -9.7%. `COC(=O)c1cc(OC)c(OC)cc1-n1cnc2cc(OC)c(OC)cc2c1=O`: the cytotoxicity was -9.2%. On to `COc1ccc(-c2nsc3c(N4CCCC4)ncnc23)cc1`, for which the cytotoxicity is 7.9%. In the case of `CCOc1cc(S(=O)(=O)n2c(C)nc3ccccc32)ccc1F`, the cytotoxicity was 2.2%. As for `CC(=O)Nc1nc(C)c(-c2csc(Nc3ccc(O)cc3)n2)s1`, the cytotoxicity is 58.6% (active).

As for `CN(C)CC(C(=O)c1ccccc1)c1ccccc1` (configuration not stated), the cytotoxicity was 103% (active). The result for `CCOc1cccc(-c2nnc3n2N=C(c2cc(OC)ccc2OC)CS3)c1` reads 28.5%. For `O=C(CSc1nnc(-c2ccco2)o1)NC1CC2CCC1C2` (configuration not stated), the cytotoxicity is -3.3%. In the case of `COc1ccccc1N1CCN(C(=O)c2ccc3nc(-c4ccco4)c(-c4ccco4)nc3c2)CC1`, the cytotoxicity is 8.9%. In the case of `CCC(C)(C)n1nnnc1C(C(C)C)N1CCC(C(N)=O)CC1` (configuration not stated), the cytotoxicity was 5.6%. The result for `COc1ccccc1-c1cc(C(F)(F)F)nc(S(=O)(=O)CCCC(=O)NC(C)C)n1` reads 28%. Take `O=C(CN1CCCC1)N1c2ccccc2Sc2ccccc21`: the cytotoxicity is -13.6%. To `Cc1ccc(-c2nc3ccccc3o2)cc1NC(=O)c1ccc2c(c1)OCO2` belongs -10%. Consider `COc1ccc(C2C(C#N)=C(SC)NC3=C2C(=O)CC(C)(C)C3)cc1` (configuration not stated), for which the cytotoxicity is -11.2%. Consider `COc1ccc(C(=O)NCC(C)CN(C)C)cc1` (configuration not stated), for which the cytotoxicity was -2.3%. The result for `CCCCCn1c(CN2CCN(c3cccc(Cl)c3)CC2)nc2c1c(=O)[nH]c(=O)n2C` reads 43.9%; that for `COC(=O)/C(=C1/Oc2cc(C)oc(=O)c2S1)C(F)(F)F`, 76.7% (active).

`O=C(Cc1ccc(Cl)cc1)Nc1ccc(N2CCN(C(=O)c3ccco3)CC2)c(Cl)c1`: the cytotoxicity was 19.6%.

`CC(=O)c1sc(NC(=O)C2(F)C(F)(F)C(F)(F)C(F)(F)C(F)(F)C2(F)F)nc1C`: the cytotoxicity was 52.4% (active).

As for `CCCC(=O)Nc1ccccc1-c1nnn(CC(=O)Nc2ccc(OC)cc2)n1`, the cytotoxicity was -30.9%. To `Cc1nnc(SCC(=O)n2c3c(c4ccccc42)CCCC3)s1` belongs -1%; to `O=C(Nc1nnc(-c2ccccc2Cl)o1)c1cccnc1`, 39.4%; to `Cc1ccc2c(c1)C(c1ccc(F)cc1)N(C(=O)C1CC1)CC(=O)N2` (configuration not stated), -2%. Take `CO[C@H]1C[C@@H]2CC[C@@H](C)[C@@](O)(O2)C(=O)C(=O)N2CCCC[C@H]2C(=O)O[C@H]([C@H](C)C[C@@H]2CC[C@@H](O)[C@H](OC)C2)CC(=O)[C@H](C)C=C(C)[C@@H](O)[C@@H](OC)C(=O)[C@H](C)C[C@H](C)C=CC=CC=C1C`: the cytotoxicity was 81.1% (active). The result for `Fc1cccc(Cl)c1Cn1nnc(-c2ccc3c(c2)OCO3)n1` reads -6.1%. Consider `Oc1ccc(N=Cc2ccc(O)c(O)c2)cc1`, for which the cytotoxicity was 18%.

As to `COc1ccc2[nH]c(=O)c(CN(Cc3nnnn3Cc3ccc(F)cc3)CC3CCCO3)cc2c1` (configuration not stated), the cytotoxicity was -39.9%. On to `Cc1ccc2c(c1)[nH]c1c(N3CCN(Cc4ccccc4)CC3)ncnc12`, for which the cytotoxicity was 82.2% (active). As for `CSc1nnc2c(n1)OC(C1CC=C(C)CC1)Nc1ccccc1-2` (configuration not stated), the cytotoxicity was 2.9%.

`FC(F)(F)c1cc(-c2ccco2)nc(NCc2ccccc2)n1`: the cytotoxicity is 9.1%. The result for `Cc1cccc(OCCCC(=O)Nc2ccc3c(c2)OCO3)c1` reads 34%; that for `COc1cccc(CNc2nc3ccccc3n2CCN2CCCCC2)c1`, 11.1%; that for `CCCC(C)NC(=O)c1ccc(F)cc1` (configuration not stated), -1.2%.

For the compound `CC(C)OCCCN1C(=O)c2[nH]nc(-c3ccccc3O)c2C1c1cccc(Cl)c1` (configuration not stated), the cytotoxicity is -3.6%. For `COc1cc2c(O)c3c(c(-c4ccc5c(c4)OCO5)c2cc1OC)C(=O)OC3`, the cytotoxicity is 82.2% (active). To `CCOC(=O)c1[nH]c(C)c(C(=O)Nc2ccc(C)c(Cl)c2)c1C` belongs -20.5%; to `O=C(NC1CC2CCCC(C1)N2S(=O)(=O)c1ccccc1)c1ccccc1` (configuration not stated), -1.3%. `Cc1cccc(N(Cc2nnc3n2CCCCC3)C(=O)Nc2ccccc2)c1`: the cytotoxicity was -21.7%. Take `O=C(c1ccco1)N1CCN(c2nc(C3CC3)nc3sc4c(c23)CCCC4)CC1`: the cytotoxicity is 53.5% (active). Take `COc1cccc(Oc2cncnc2-c2ccc(OC)cc2O)c1`: the cytotoxicity was 20.3%. To `COC(=O)C1=C(C)NC(=O)CC1c1ccc(C(=O)OC)cc1` (configuration not stated) belongs 5.9%.

Regarding `Cc1ccccc1N=C1NC(=O)CS1`, the cytotoxicity is -24.1%. For the compound `O=S(=O)(CCN1CCN(C(c2ccccc2)c2ccccc2)CC1)C(F)(F)F`, the cytotoxicity was -0.3%. To `CCn1cc(Br)c(C(=O)N(C)Cc2ccccc2)n1` belongs -2.4%; to `COc1ccc(CNc2nc3c(c(=O)n(Cc4ccc(Cl)cc4)c(=O)n3C)n2C)cc1`, 26.6%; to `CCCc1cc(C(=O)Cc2ccc(F)cc2)c(O)cc1O`, 78.8% (active).

Turning to `CN(C)c1ccc(C2C=C(c3ccc(Cl)cc3OC(F)F)Nc3ncnn32)cc1` (configuration not stated), the cytotoxicity was 52.1% (active). The result for `Cc1ccc(C)c(CN2C(=O)C3(OCCCO3)c3ccccc32)c1` reads -1.3%; that for `O=C(Nc1nccs1)c1ccc(Br)o1`, -3.3%. The result for `c1ccc(-c2cn3nc(-c4ccccc4)sc3n2)cc1` reads -10.8%; that for `Cc1nn(C)c(C)c1S(=O)(=O)NC1CCCc2ccccc21` (configuration not stated), -10%; that for `COCCNS(=O)(=O)c1cccc2cccnc12`, -7.9%.

In the case of `Cc1ccc(S(=O)(=O)c2c(C)nn(C(C)(C)C)c2OC(=O)c2ccco2)cc1`, the cytotoxicity was 14.5%. To `Cc1ccc(-c2[nH]c(=O)n3ccncc23)s1` belongs -9.9%.

On to `CN(C)C(=O)N1CCN(C(=O)c2ccccc2Sc2ccccc2C#N)CC1`, for which the cytotoxicity was -6.6%. To `CCCC(=O)NCCCc1nc2ccccc2n1CC` belongs -20.4%. As to `CCn1c(=N)c(C(N)=O)cc2c(=O)n3cccc(C)c3nc21`, the cytotoxicity was 3.5%.

As to `Cc1cc(-c2csc(NC(=O)c3ccc(=O)n(C)n3)n2)c(C)n1CC1CCCO1` (configuration not stated), the cytotoxicity is -8.1%. In the case of `COC(=O)c1ccccc1NC(=O)c1cnc2sccn2c1=O`, the cytotoxicity was 2.7%. Take `Cc1ccc(C)c(N2CCN(C(=O)C3CCN(c4nc(C)cc(C)n4)CC3)CC2)c1`: the cytotoxicity was 11.3%.

Take `CCOC(=O)C(C)Oc1cccc2c(=O)n(CC(=O)N3CCN(C(=O)OCC)CC3)ccc12` (configuration not stated): the cytotoxicity is -8.4%.

With `COc1cccc(OC)c1-c1nn2c(-c3ccccc3Cl)nnc2s1`, the cytotoxicity is 19.8%. The result for `Cc1oc(-c2ccccc2F)nc1CS(=O)CC(=O)NCc1cccs1` (configuration not stated) reads -2.6%; that for `c1ccc(Nc2c3c(nc4ncnn24)CCC3)cc1`, -24.1%. To `COCCCN1C(=O)c2[nH]nc(-c3cc(C)cc(C)c3O)c2C1c1ccc(O)c(OC)c1` (configuration not stated) belongs -2.5%; to `COc1cc(OC)cc(C(=O)NC2CCN(Cc3nnnn3Cc3cccs3)CC2)c1`, -7.1%. The result for `CCOc1cc(NC(=O)c2ccco2)c(OCC)cc1NC(=O)CCC(=O)NCc1cccnc1` reads 32.8%; that for `Cc1ccc(CNC(=O)c2cc3c(=O)n4ccccc4nc3n(Cc3ccco3)c2=N)cc1`, 104% (active). Regarding `COc1cc(NS(=O)(=O)c2ccc(C)cc2)c2ncccc2c1`, the cytotoxicity was 57.2% (active). Turning to `Cc1ccc(C(=O)Nc2ncc(Cc3ccc(F)cc3)s2)o1`, the cytotoxicity was 57.5% (active). To `O=C(O)C1C2C=CC3(CN(Cc4ccco4)C(=O)C13)O2` (configuration not stated) belongs -6.3%. The result for `Cc1ccc(C2CC(=O)NC(SCc3ccccc3)=C2C#N)o1` (configuration not stated) reads 10.6%; that for `OC1(Cc2ccn[nH]2)CCCCC1`, 17.9%.

Take `c1ccc(-n2c(Sc3cnccn3)nnc2-c2cccs2)cc1`: the cytotoxicity is -0.3%. To `Cc1ccc(-c2nnn(CC(=O)N(Cc3cccs3)C(C(=O)NC(C)(C)C)c3ccco3)n2)o1` (configuration not stated) belongs -3.6%; to `N#Cc1c(NC(=O)c2cc(C3CC3)on2)sc2c1CCC2`, 65.1% (active).

The record behind these values is PubChem BioAssay AID430 (Sanford-Burnham Center for Chemical Genomics, 2006).
